# Laboratory results: the supplement of paper PMC9135407
# Where “and” joins values, the source holds several entries; their conditions need not be identical. Equal values may be shown once. Where a name gives a salt, the structure may show the parent alone. The whole screen tested about 5,800 compounds, of which about 620 (11%) showed activity. Only a selection was taken, and actives are over-represented in it overall. A number with no mark means an inactive call.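 How the source made its calls: active = score above a cut-off or among the top three wells of a plate; in these data no inactive exceeds 0.85.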
# Test system: primary human hepatic stellate cells (donor 1)
# Assay: scaled lipid accumulation score (0 = DMSO-like, 1 = nortriptyline-like); higher = stronger HSC inactivation (lipid re-accumulation), active = hit call of the paper
# Details: 48 h
# [1] = library stock concentration: 10 mM
# [2] = library stock concentration: 1 mM
# [3] = library stock concentration: 3.33 mM
# [4] = library stock concentration: 80 uM
# [5] = library stock concentration: 400 uM
# [6] = library stock concentration: 2 mM
structure (smiles),measurement,setting,value
CC(C)[C@H](N)C(=O)OCC(CO)OCn1cnc2c(=O)nc(N)[nH]c21 (stereo not given in full),scaled lipid accumulation score,[1],0.228
CCCCCCC[C@H](O)/C=C/[C@H]1[C@H](O)CC(=O)[C@@H]1C/C=C\CCCC(=O)O [20-ethyl Prostaglandin E2],scaled lipid accumulation score,[2],≤ 0
CC(CCCO)C1CCC2C3C(O)CC4CC(=O)CCC4(C)C3CC(O)C12C (stereo not given) [3-keto Petromyzonol],scaled lipid accumulation score,[2],≤ 0
CN(C)CCOc1ccc(/C(=C(/CCCl)c2ccccc2)c2ccccc2)cc1.O=C(O)CC(O)(CC(=O)O)C(=O)O,scaled lipid accumulation score,[1],0.946 (active)
CN(C)CCOC(=O)COc1ccc(Cl)cc1 [Meclofenoxate hydrochloride],scaled lipid accumulation score,,≤ 0
same,scaled lipid accumulation score,[1],≤ -0.027
CN(C)CCOc1ccc(C(=C(CCCl)c2ccccc2)c2ccccc2)cc1.O=C(O)CC(O)(CC(=O)O)C(=O)O [Toremifene Citrate],scaled lipid accumulation score,[1],1.23 (active)
CN(C)CCOc1ccc(/C(=C(/CCCl)c2ccccc2)c2ccccc2)cc1,scaled lipid accumulation score,[1],≤ 0
CN(C)CCOc1ccc(/C(=C(/CCCl)c2ccccc2)c2ccccc2)cc1 [Toremifene],scaled lipid accumulation score,library stock concentration: 4.9 mM,0.264
OCCOc1ccc(/C(=C(/CCCl)c2ccccc2)c2ccccc2)cc1 [Ospemifene],scaled lipid accumulation score,[3],0.069
same,scaled lipid accumulation score,[1],0.171
CC/C(=C(\c1ccccc1)c1ccc(OCCN(C)C)cc1)c1ccccc1 [Tamoxifen],scaled lipid accumulation score,[1],0.674 and 0.394
same,scaled lipid accumulation score,library stock concentration: 13.5 mM,0.777
CC/C(=C(\c1ccccc1)c1ccc(OCCN(C)C)cc1)c1ccccc1 [Tamoxifen citrate],scaled lipid accumulation score,,0.372
same,scaled lipid accumulation score,library stock concentration: 3.5 mM,0.611
same,scaled lipid accumulation score,library stock concentration: 5.4 mM,0.421
same,scaled lipid accumulation score,[1],0.253 and 0.681 and 0.432
CN(C)CCOc1ccc(/C(=C(/CCCl)c2ccccc2)c2ccccc2)cc1 [Toremifene Citrate],scaled lipid accumulation score,[3],0.112
CN(C)CCOC(=O)COc1ccc(Cl)cc1 [Meclofenoxate (Centrophenoxine) HCl],scaled lipid accumulation score,[3],≤ 0
same,scaled lipid accumulation score,[1],0.043
CC/C(=C(\c1ccccc1)c1ccc(OCCN(C)C)cc1)c1ccccc1 [Tamoxifen Citrate],scaled lipid accumulation score,[3],0.368
same,scaled lipid accumulation score,[1],0.579
CN(C)CCOC(=O)COc1ccc(Cl)cc1 [Centrophenoxine hydrochloride],scaled lipid accumulation score,[1],0.032
O=C(O)CSCC(=O)NC1CCSC1=O (stereo not given),scaled lipid accumulation score,[1],≤ 0
O=C(O)CSCC(=O)NC1CCSC1=O (stereo not given) [Erdosteine],scaled lipid accumulation score,[3],≤ 0
same,scaled lipid accumulation score,[1],≤ 0
CC(C)OC(=O)CCC/C=C/C[C@@H]1[C@@H](/C=C/[C@H](O)CCc2ccccc2)[C@H](O)C[C@@H]1O,scaled lipid accumulation score,[2],≤ 0
C1CNCCN1 [Piperazine],scaled lipid accumulation score,[1],≤ 0
same,scaled lipid accumulation score,library stock concentration: 23.2 mM,0.066
O=C(O)CCCCC(CCSCc1ccccc1)SCc1ccccc1 (stereo not given),scaled lipid accumulation score,[3],≤ 0
same,scaled lipid accumulation score,[1],≤ 0
CCCC[C@@H](C=O)NC(=O)[C@H](CC(C)C)NC(=O)[C@H](CC(C)C)NC(C)=O,scaled lipid accumulation score,library stock concentration: 13 mM,0.811
CC(C)c1ccc(NC(=O)Cn2cnc3c2c(=O)n(C)c(=O)n3C)cc1,scaled lipid accumulation score,[3],≤ 0
same,scaled lipid accumulation score,[1],≤ 0
CCCCC/C=C\C/C=C\CCCCCCCC(=O)OCC [Linoleic Acid ethyl ester],scaled lipid accumulation score,[2],≤ 0
OCCCNc1cc(-c2ccnc(Nc3cccc(Cl)c3)n2)ccn1 [listing 1 of 2 here],scaled lipid accumulation score,[1],0.957 (active)
COc1ccc(Nc2nccc(NCCO)n2)cc1 [Cardiogenol C (hydrochloride)],scaled lipid accumulation score,[2],≤ 0
OCCCNc1cc(-c2ccnc(Nc3cccc(Cl)c3)n2)ccn1 [listing 2 of 2 here],scaled lipid accumulation score,[4],0.137
same,scaled lipid accumulation score,[5],0.324
same,scaled lipid accumulation score,[6],0.587
COc1ccc(Nc2nccc(NCCO)n2)cc1 [Cardiogenol C hydrochloride],scaled lipid accumulation score,[1],≤ 0
C[C@@]1(c2cc(-c3cncnc3)c(F)cc2F)CCSC(N)=N1,scaled lipid accumulation score,[3],≤ 0
same,scaled lipid accumulation score,[1],≤ 0
"CCCCCCCCCCC/C=C\C/C=C\CCCC(=O)O [Eicosa-5,8-dienoic acid (20:2 n-12)]",scaled lipid accumulation score,[2],≤ -0.021
COc1cc(C(C)=O)ccc1OCCCN1CCC(c2noc3cc(F)ccc23)CC1,scaled lipid accumulation score,[1],0.933 (active)
Cc1nc2n(c(=O)c1CCN1CCC(c3noc4cc(F)ccc34)CC1)CCCC2O (stereo not given) [Paliperidone],scaled lipid accumulation score,[1],0.223
COc1cc(C(C)=O)ccc1OCCCN1CCC(c2noc3cc(F)ccc23)CC1 [Iloperidone],scaled lipid accumulation score,[3],0.045
same,scaled lipid accumulation score,[1],0.477
C[Se]CC[C@H](N)C(=O)O,scaled lipid accumulation score,[1],≤ 0
COc1ccc(N(C(=O)Nc2c(C)cccc2C)c2cc(Nc3ccc(N4CCN(C)CC4)cc3)ncn2)c(OC)c1,scaled lipid accumulation score,[4],≤ -0.016
same,scaled lipid accumulation score,[5],0.184
same,scaled lipid accumulation score,[6],0.849
Cc1ccc(-c2ccc3c(ccc4sc5c(c43)NC[C@@H](C)NC5=O)n2)cn1 [listing 1 of 2 here],scaled lipid accumulation score,[1],1.28 (active)
Cc1ccc(-c2ccc3c(ccc4sc5c(c43)NC[C@@H](C)NC5=O)n2)cn1 [listing 2 of 2 here],scaled lipid accumulation score,[4],≤ -0.001
same,scaled lipid accumulation score,[5],≤ -0.001
same,scaled lipid accumulation score,[6],0.744
CN(C)CC(c1ccc(O)cc1)C1(O)CCCCC1 (stereo not given),scaled lipid accumulation score,[1],≤ 0
CN(C)CC(c1ccc(O)cc1)C1(O)CCCCC1 (stereo not given) [Desvenlafaxine Succinate],scaled lipid accumulation score,[3],≤ 0
same,scaled lipid accumulation score,[1],≤ -0.001
CN(C)CC(c1ccc(O)cc1)C1(O)CCCCC1 (stereo not given) [Desvenlafaxine],scaled lipid accumulation score,[3],≤ 0
same,scaled lipid accumulation score,[1],≤ -0.001
Cc1ccc(NC(=O)C(C)C)cc1C1CCN(Cc2ccc(Oc3ccc(F)c(F)c3)cc2)CC1.Cl,scaled lipid accumulation score,[1],1.29 (active)
CC(=O)c1ccc(N2CCOCC2)cc1O [DNA-PK Inhibitor III],scaled lipid accumulation score,[3],≤ 0
N[C@@H](CCC(=O)N[C@@H](CSN=O)C(=O)NCC(=O)O)C(=O)O [S-Nitrosoglutathione],scaled lipid accumulation score,[1],≤ -0.032
Cc1cc2nc3c(=O)[nH]c(=O)nc-3n(CC(O)C(O)C(O)COP(=O)(O)O)c2cc1C (stereo not given),scaled lipid accumulation score,[1],≤ 0
COC(=O)C1=C(C)NC(C)=C(C(=O)OC2CCCN(Cc3ccccc3)C2)C1c1cccc([N+](=O)[O-])c1 (stereo not given),scaled lipid accumulation score,[1],0.032
CC1=C(C(=O)OC2CCCCC2)C(c2ccc([N+](=O)[O-])cc2)C2=C(CC(C)(C)CC2=O)N1 (stereo not given) [listing 1 of 2 here],scaled lipid accumulation score,[3],0.763
CC1=C(C(=O)OC2CCCCC2)C(c2ccc([N+](=O)[O-])cc2)C2=C(CC(C)(C)CC2=O)N1 (stereo not given) [listing 2 of 2 here],scaled lipid accumulation score,[1],0.997 (active)
COC(=O)C1=C(C)NC(C)=C(C(=O)OC2CCCN(Cc3ccccc3)C2)C1c1cccc([N+](=O)[O-])c1 (stereo not given) [Benidipine HCl],scaled lipid accumulation score,[3],0.027
same,scaled lipid accumulation score,[1],0.476
